An excerpt weighted towards active compounds, which were near 3.6% of everything screened.
mHTT CaM bind: disrupts binding of mutant huntingtin to calmodulin; P42858; AlphaScreen His-mHTT/GST-CaM binding, luminescence; inhibition, % at 15 µM; hit rate 3.6% among 190,000;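 note: 0% = both proteins with DMSO and 100% = one protein alone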
Pf apPOL block: Pf-apPOL DNA polymerase inhibition; Recombinant Pf-apPOL, molecular beacon fluorescence, 1.5 h; inhibition, % at 10 µM; hit rate 0.25% among 210,000; AID 1794808
* marks the source's active call; other numbers are inactive results; i = inactive; x = no result given; ! = not active in a repeat. Cut-off read from the data, not from the text of the source: active = inhibition above about 50%; inactive = the rest.

SMILES	mHTT CaM bind	Pf apPOL block
CC(=O)c1c(-c2ccccc2)c2cc(Br)ccc2[nH]c1=O	58*	1
Oc1ccc(Br)cc1C=Nc1nc2c(s1)CCCC2	4	-1
COC(=O)c1ccc(C(=O)OC)c(NCc2cc(=O)oc3cc(C)c(O)cc23)c1	-16	-3
CC(=O)Nc1ccc(C2(C(=O)N3CCN(c4ccccc4)CC3)CCCCC2)cc1	91*	-1
N#Cc1cc(N2CCN(c3cc(C#N)c(C#N)cc3[N+](=O)[O-])CC2)c([N+](=O)[O-])cc1C#N	-1	0
O=C(NCc1ccc(N2CCCCC2)nc1)c1ccccc1C(F)(F)F	13	-4
CCOc1cc2c(c([N+](=O)[O-])c1)NC(C1CC=CCC1)C1CC=CC21 (centres undefined)	71*	3
COc1cc(NC(=O)CSc2nnc(-c3ccco3)c(-c3ccco3)n2)cc(OC)c1	97*	-2
COc1ccc(CNC(=O)C2CCN(c3ccc(N4CCCCC4)nn3)CC2)cc1OC	3	-10
Cc1ccc(C(=O)N2CCC(CCNS(=O)(=O)c3ccccc3Cl)CC2)cc1	43	-6
CCn1cnc2cc(NCc3ccc(Cl)cc3)ccc21	30	-3
CCNS(=O)(=O)c1cc(-c2nn(C)c(=O)c3ccccc23)ccc1C	1	19
CC(=O)Nc1ccc(SCCN2CCN(CCc3ccccc3)CCC2=O)cc1	16	-5
O=C(Nc1nnc(-c2ccno2)o1)c1ccc2ncsc2c1	90*	57*
Cc1ccsc1C1C2=C(CCCC2=O)Nc2ncnn21 (centres undefined)	-4	-3
O=S1(=O)N=C(Nc2cccc3c(O)cccc23)c2ccccc21	4	x
O=C(O)CSc1nnc2n1-c1ccc(Cl)cc1NN2	x	76*
CNc1nccc(N2CCC(CC(=O)NCCCN3CCCC3=O)CC2)n1	4	-6
COc1cccc(C(=O)N2CCC(n3nc(-c4ccsc4)ccc3=O)CC2)c1	100*	-2
Cc1onc(-c2ccccc2Cl)c1C(=O)Nc1ccc(F)c([N+](=O)[O-])c1	23	-5
CC1C(=O)C(C)C(c2ccc(F)cc2)NC1c1ccc(F)cc1 (centres undefined)	-21	-101
O=C(CN1CCC2(CC1)N=C(c1cccc(Cl)c1)C(=O)N2)Nc1ccc2c(c1)OCO2	53*	-1
CC1=C(C(N)=O)C(c2ccco2)C(C#N)=C(SCC(=O)Nc2cccc(Cl)c2C)N1 (centres undefined)	27	0
COc1cccc(NC(=O)c2ccccc2Cl)c1	-11	3
O=C1c2ccccc2-c2c1cccc2C(=O)N1CCN(c2ccc(Cl)cc2)CC1	100*	7
SMILES	mHTT CaM bind	Pf apPOL block
Fc1ccc(OCOc2ccc(F)cc2)cc1	x	-2
COc1ccc(-c2ccc(CN3C(C(C)C)C(=O)N(Cc4cn(CCC5OCCCO5)nn4)CCS3(=O)=O)cc2)cc1OC (centres undefined)	44	5
CC(C)c1noc(-c2cccnc2N2CCCN(Cc3ccccc3Cl)CC2)n1	61*	2
O=C1Nc2ccc(Br)cc2C12NN=C(c1ccccc1)S2 (centres undefined)	100*	0
COc1cc(/C=C(\C#N)c2nc3ccccc3[nH]2)c(Br)cc1O	42	-6
Cn1nc(-c2ccncc2)nc2c(=O)n(C)c(=O)nc1-2	2	9
Oc1ccc(-c2csc(-c3c[nH]c4ccccc34)n2)cc1O	99*	8
CCOc1ccc(/C=c2\sc3nc(-c4ccccc4)nn3c2=O)cc1OCC	-4	4
CC(C)n1ccc(-c2nnc(NC(=O)C3CCCN(S(C)(=O)=O)C3)o2)n1 (centres undefined)	18	0
NC(=O)C1Cc2ccccc2N1C(=O)c1ccc(Br)o1 (centres undefined)	0	-4
Clc1ccc(-c2cn3nc(-c4ccccc4)sc3n2)cc1	3	-6
CCN(CC)c1ccc(N=Nc2c(O)ccc3ccccc23)cc1	x	-12
C=CCOc1ccc(C(O)=C2C(=O)C(=O)N(CCCN3CCOCC3)C2c2ccncc2)cc1 (centres undefined)	-1	-2
c1ccc(C2=NNC(c3ccccc3)=NN2)cc1	24	99*!
O=C(c1ccc(S(=O)(=O)N2CCCCC2)cc1)N1CCCCC1	-7	-8
COc1ccccc1C(=O)N1CCc2c(c(C(=O)NCc3ccccc3)nn2C)C1	36	-5
Cn1cc(CN2CCC(C(=O)NCCN3CCCCC3)CC2)c2cc(Cl)ccc21	1	1
CCOC(=O)C1=C(C)c2ccccc2OC1(CC)C(=O)OCC (centres undefined)	-50	-4
CN(C)c1ccc(C(=O)Nc2nc(C(C)(C)C)cs2)cc1[N+](=O)[O-]	62*	-8
Cc1nn(-c2ccc(F)cc2)c2nc(N3CCCC(C(=O)NC4CCCCC4)C3)sc12 (centres undefined)	-10	-1
O=C(c1cccc(Br)c1)N1N=C(C(F)(F)F)CC1(O)c1ccc(Cl)cc1 (centres undefined)	18	-2
S=c1[nH]nc(C2CCCCC2)n1/N=C\C=C\c1ccco1	i	x
CCOC(=O)c1ccc(NC(=O)CSc2ccc(-c3ccc(F)cc3)nn2)cc1	22	-6
O=C1CCN(CCc2ccccc2)CCN1[C@H](CSc1ccc(Br)cc1)c1ccccc1	21	-4
COc1ccc(N2CC(c3nnc(NC(=O)Cc4ccc(F)cc4)o3)CC2=O)cc1 (centres undefined)	73*	-1
SMILES	mHTT CaM bind	Pf apPOL block
CCc1nnc(-c2cccn2CC(=O)Nc2ccccc2)o1	-2	-1
Cc1ccc(N(CC(=O)Nc2ccc(F)cc2)S(C)(=O)=O)c(C)c1	5	74*
COCCc1noc(Cn2ccnc2C)n1	-9	-4
O=C(O)CN1C(=O)c2ccc(C(=O)c3cccc([N+](=O)[O-])c3)cc2C1=O	13	-2
CN(C)c1ccc(CNC(=O)CCC(=O)N2CCCn3nc(-c4cccn4C)cc32)cc1	74*	-1
CC(=O)c1ccc(O)c2c1C1C=CCC1C(c1ccc(Cl)cc1)N2 (centres undefined)	64*	-7
CC(C)c1nn(-c2ccc(Cl)c(Cl)c2)c(C(C)C)c1C(=O)N1CCOCC1	67*	-2
O=C(Nc1c2c(nn1-c1ccc(F)cc1)CS(=O)C2)c1ccccc1[N+](=O)[O-] (centres undefined)	2	-3
Cc1ccc(-c2nnc(N3CCC(C(=O)NCc4ccccn4)CC3)o2)cc1	76*	-8
Cc1cc(NC(=O)CSc2nc3ccsc3c(=O)n2-c2cccc(Cl)c2Cl)no1	4	0
COc1ccc2c(c1)=CC(=Cc1[nH]c(SC(C)=O)nc1O)C(=O)N=2	100*	-4
O=C1/C(=C/N(C(=O)c2ccco2)c2ccc([N+](=O)[O-])cc2)Sc2ccccc21	19	32
Cc1ccc(Nc2nc(-c3ccncc3)cs2)cc1	9	4
NC(=O)CC(=O)c1ccc(F)cc1	x	-2
O=C1CSC(c2cn(-c3ccccc3)nc2-c2cccs2)N1Cc1ccccc1 (centres undefined)	3	2
Cn1nc(C(=O)NCc2ccccc2)c2c1CCN(C(=O)CC1CCCC1)C2	71*	-3
O=S(=O)(c1cccnc1)N1CCCn2nc(-c3ccccc3)cc2C1	17	-11

Screening results: PubChem, University of Kansas High Throughput Screening Laboratory
